A short description of assay [1]: qHTS assay to identify small molecule agonists of the vitamin D receptor (VDR) signaling pathway - cell viability counter screen (AID 743224; active means well fitted curve in the direction sought with a large enough effect in the repeat runs; an effect the other way counts as inactive or inconclusive; further: series mostly up to about 63 µM; on the % scale 0 is the no-effect control and ±100 the full control effect; nearly all actives have a fitted effect of over 50% in size). An outline of the steps:
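Luminescence from CellTiter-Glo, read after 30 min at room temperature, reports viability of VDR-bla cells treated with compounds for 16 h at 37C in the wells used for the beta-lactamase FRET read.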

The nature of assay [2]: qHTS assay to identify small molecule antagonists of the vitamin D receptor (VDR) signaling pathway - cell viability counter screen (AID 743225; active means well fitted curve in the direction sought with a large enough effect in the repeat runs; an effect the other way counts as inactive or inconclusive; further: on the % scale 0 is the no-effect control and ±100 the full control effect; nearly all actives have a fitted effect of over 50% in size). A digest of the protocol: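 Parallel cytotoxicity test: VDR-UAS-bla HEK 293T, 3 nM (final) 1-alpha,25-dihydroxyvitamin D3 with test compound, 16 h, 37C. Endpoint is CellTiter-Glo luminescence in the same wells.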
(qHTS replaces the single test concentration by a dilution series.)

The nature of assay [3]: qHTS assay to identify small molecule agonists of the NFkB signaling pathway - cell viability counter screen (AID 1159515). Further: series mostly up to about 61 µM; on the % scale 0 is the no-effect control and ±100 the full control effect; nearly all actives have a fitted effect of over 55% in size. A digest of the protocol:
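Luminescence from CellTiter-Glo (30 min, room temperature) gives viability, measured in the same wells as the beta-lactamase reporter read. Cells were NFkB-bla ME-180, 2,000 per well, treated 5 hr with compounds.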

A short description of assay [4]: qHTS assay to identify small molecule agonists of the endoplasmic reticulum stress response signaling pathway (AID 1159516; active means well fitted activation curve with a large enough effect in the signal ratio in the repeat runs, not every such curve was filed as active; the % refers to the signal ratio; further: on the % scale 0 is the no-effect control and ±100 the full control effect). An outline of the steps: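 Read-out is beta-lactamase cleavage of a FRET substrate (405 nm excitation; 460 and 530 nm emissions) in ESRE-bla HeLa cells after a 5 hr compound exposure at 37 C. Substrate incubation ran 2 hr at room temperature.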

Assay [5] can be described thus: qHTS assay to identify small molecule agonists of the endoplasmic reticulum stress response signaling pathway - cell viability counter screen (AID 1159517).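 Further: HeLa cells carrying an ER stress response element beta-lactamase reporter; series mostly up to about 61 µM; on the % scale 0 is the no-effect control and ±100 the full control effect; nearly all actives have a fitted effect of over 50% in size.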 An outline of the steps: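 Counter-screen wells were identical to the reporter wells. Cells were plated at 1,500 per well and dosed for 5 hr, then read for luminescence 30 min after CellTiter-Glo addition.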
The nature of assay [6]: qHTS assay to identify small molecule antagonists of the retinoid-related orphan receptor gamma (ROR-gamma) signaling pathway - cell viability counter screen (AID 1159520; active means well fitted curve in the direction sought with a large enough effect in the repeat runs; an effect the other way counts as inactive or inconclusive; further: on the % scale 0 is the no-effect control and ±100 the full control effect; nearly all actives have a fitted effect of over 50% in size). An outline of the steps: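 Tet-on ROR gamma CHO cells were given compounds for 2 hr, then doxycycline hyclate at 1 uM final, and incubated 16 hr at 37 C. Viability was measured as ATP content by CellTiter-Glo luminescence.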

The target in assay [7] is Nuclear receptor ROR-gamma (Homo sapiens) (UniProt P51449). Put plainly: qHTS assay to identify small molecule antagonists of the retinoid-related orphan receptor gamma (ROR-gamma) signaling pathway (AID 1159521; active means well fitted curve in the direction sought with a large enough effect in the repeat runs; an effect the other way counts as inactive or inconclusive). An outline of the steps: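 Decreased RORE-driven luciferase luminescence indicates antagonism. Tet-on RORγ CHO cells received compound, then 1 uM final doxycycline 2 h later; signal read after 16 h incubation.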

Assay [8] in a line: qHTS assay to identify small molecule agonists of the AP-1 signaling pathway - cell viability counter screen (AID 1159525). Further: nearly all actives have a fitted effect of over 55% in size. An outline of the steps: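 AP-1-bla ME-180 cells in Opti-MEM with 0.5% dialyzed FBS, compound exposure 5 h at 37 C in 15-point titration. Viability read in the same wells as ATP content by CellTiter-Glo luminescence, normalised to tetra-n-octylammonium bromide and DMSO controls.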

Assay [9] can be described thus: qHTS assay to identify small molecule agonists of the AP-1 signaling pathway (AID 1159526). Further: on the % scale 0 is the no-effect control and ±100 the full control effect.
Assay [10] deals with Retinoic acid receptor RXR-alpha (Homo sapiens) (UniProt P19793). Put plainly: qHTS assay to identify small molecule agonists of the RXR signaling pathway (AID 1159527). Further: nearly all actives have a fitted effect of over 35% in size. Further: potency means the concentration at half of the fitted maximal effect. On activation: on the % scale 0 is the no-effect control and ±100 the full control effect. An outline of the steps: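 16 hr incubation of compound-treated RXR-alpha-UAS-bla HEK 293T cells (2% charcoal-stripped FBS, 37 C) preceded a 2 hr room-temperature LiveBLAzer FRET substrate step and blue/green fluorescence measurement.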

Experimental findings from PubChem BioAssay (Tox21) are described below.

Records with an inconclusive call do not appear. Some structures have more than one record in an assay (separate samples or runs), and their calls can disagree. The source made the active and inactive calls. Unless noted, the call rests on the fitted dose curve.

Chain of Retinoic acid receptor RXR-alpha (Homo sapiens) (P19793 whole entry, looked up): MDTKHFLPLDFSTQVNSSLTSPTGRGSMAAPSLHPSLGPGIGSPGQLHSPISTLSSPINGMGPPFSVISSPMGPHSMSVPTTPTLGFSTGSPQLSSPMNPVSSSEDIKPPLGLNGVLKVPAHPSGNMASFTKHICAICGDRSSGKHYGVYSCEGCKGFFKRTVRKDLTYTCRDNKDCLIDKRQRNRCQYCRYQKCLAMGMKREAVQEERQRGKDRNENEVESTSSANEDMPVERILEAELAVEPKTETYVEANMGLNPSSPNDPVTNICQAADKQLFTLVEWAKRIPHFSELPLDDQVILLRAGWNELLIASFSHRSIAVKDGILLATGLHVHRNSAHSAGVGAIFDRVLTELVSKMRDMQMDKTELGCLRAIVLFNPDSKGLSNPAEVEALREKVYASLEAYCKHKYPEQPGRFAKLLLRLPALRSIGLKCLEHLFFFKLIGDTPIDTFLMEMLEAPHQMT

In the case of `CCCOC(=O)NCCCN(C)C`, the Potency entry in assay [1], in [2], in assay [3], in [4], in assay [5] and in assay [6] was “inactive” throughout. The Potency entry in assay [7] and in [8] was “inactive” each time. In [9], the result was inactive. The Potency in [10] was 21.9 µM (active) and inactive.

Take `Cc1cccc(C)c1[N+](=O)[O-]`: the Potency entry in assay [1], in assay [2], in [3], in assay [4], in assay [5] and in assay [6] was “inactive” each time. In addition, the Potency entry in assay [7], in [8] and in assay [10] was “inactive” throughout. Moreover, in assay [9], the call was inactive.

As to `Cc1ccc(Cl)cc1`, the Potency entry in assay [1], in assay [2], in assay [3], in assay [4], in assay [5] and in assay [6] was “inactive” each time. The Potency entry in assay [7], in [8] and in assay [10] was “inactive” each time. The call in [9] was inactive.

Take `NC(=O)NC(N)=O`: the Potency entry in assay [1], in assay [2], in assay [3], in [4], in assay [5] and in assay [6] was “inactive” each time. Further, the Potency entry in assay [7], in assay [8] and in assay [10] was “inactive” each time. Besides, the outcome in assay [9] was inactive.

Take `O=C1C(N(CO)C(=O)NCO)N(CO)C(=O)N1CO` (stereo not given): the Potency entry in [1], in assay [2], in assay [3], in assay [4], in assay [5] and in assay [6] was “inactive” in each case. For the same compound, the Potency entry in assay [7], in assay [8] and in assay [10] was “inactive” in each case. Also, in assay [9], the compound was classed as inactive.

For `CC(=O)OC(C)(C)C1CC=C(C)CC1` (stereo not given), the Potency result in assay [1], in assay [2], in assay [3], in [4], in assay [5] and in [6] was “inactive” throughout. The Potency result in assay [7], in [8] and in [10] was “inactive” each time. Also, the call in [9] was inactive.

In the case of `C=C(C)CC(C)(C)C`, the Potency result in assay [1], in assay [2], in assay [3], in [4], in [5] and in assay [6] was “inactive” throughout. Besides, the Potency entry in [7], in assay [8] and in [10] was “inactive” throughout. The compound was classed as inactive in assay [9].

As for `COC(=O)CCCCC(=O)OC`, the Potency result in [1], in assay [2], in assay [3], in [4], in assay [5] and in assay [6] was “inactive” throughout. For the same compound, the Potency entry in assay [7], in assay [8] and in [10] was “inactive” each time. Further, the outcome in [9] was inactive.

As for `O=c1n(CCCN2CCN(c3cccc(Cl)c3)CC2)nc2ccccn12`, the Potency result in assay [1], in assay [2], in assay [3], in assay [4], in assay [5] and in assay [6] was “inactive” throughout. Also, the Potency result in assay [7], in assay [8] and in [10] was “inactive” throughout. In [9], the compound was called inactive.

As to `COc1ccc([C@@H]2CC(=O)c3c(O)cc(O[C@@H]4O[C@H](CO[C@@H]5O[C@@H](C)[C@H](O)[C@@H](O)[C@H]5O)[C@@H](O)[C@H](O)[C@H]4O)cc3O2)cc1OC`, the Potency entry in [1], in [2], in assay [3], in assay [4], in [5] and in assay [6] was “inactive” throughout. Moreover, the Potency entry in [7], in assay [8] and in assay [10] was “inactive” each time. For the same compound, the result in assay [9] was inactive.

On to `NC1CCCCC1N` (stereo not given), for which the Potency entry in assay [1], in [2], in assay [3], in assay [4], in assay [5] and in assay [6] was “inactive” in each case. The Potency result in assay [7], in assay [8] and in assay [10] was “inactive” each time. Besides, the compound was called inactive in [9].

With `OCC(CO)(CO)CO`, the Potency entry in assay [1], in [2], in assay [3], in assay [4], in assay [5] and in [6] was “inactive” in each case. The Potency entry in [7], in assay [8] and in [10] was “inactive” throughout. For the same compound, the compound was classed as inactive in assay [9].

In the case of `OB(O)O`, the Potency result in assay [1], in assay [2], in [3], in assay [4], in assay [5] and in [6] was “inactive” each time. Moreover, the Potency entry in [7] and in assay [8] was “inactive” throughout. Also, in [9], the call was inactive. For the same compound, the Potency in assay [10] was 15.5 µM (active).

With `CC(=O)c1nccs1`, the Potency entry in [1], in assay [2], in assay [3], in assay [4], in assay [5] and in assay [6] was “inactive” in each case. For the same compound, the Potency entry in assay [7], in assay [8] and in [10] was “inactive” throughout. Further, the call in assay [9] was inactive.

Consider `C1CCCNCC1`, for which the Potency result in assay [1], in assay [2], in [3], in assay [4], in assay [5] and in [6] was “inactive” each time. Also, the Potency entry in [7], in assay [8] and in assay [10] was “inactive” each time. In addition, the compound was called inactive in assay [9].

Take `Cc1ccc([N+](=O)[O-])cc1N`: the Potency entry in assay [1], in [2], in assay [3], in assay [4], in [5] and in assay [6] was “inactive” throughout. For the same compound, the Potency result in assay [7] and in assay [8] was “inactive” throughout. In [9], the compound was called inactive. The Potency in assay [10] is 21.8 µM (active) and inactive.

As for `Cc1ccc(C)c(S(=O)(=O)O)c1`, the Potency result in assay [1], in assay [2], in [3], in [4], in assay [5] and in assay [6] was “inactive” throughout. Further, the Potency entry in assay [7], in assay [8] and in [10] was “inactive” each time. Moreover, the compound was called inactive in assay [9].

On to `COCN(COC)c1nc(N(COC)COC)nc(N(COC)COC)n1`, for which the Potency entry in assay [1], in [2], in assay [3], in assay [4], in [5] and in [6] was “inactive” throughout. Also, the Potency result in assay [7], in assay [8] and in assay [10] was “inactive” in each case. Further, the result in assay [9] was inactive.

Regarding `CN1Cc2c(N)cccc2C(c2ccccc2)C1` (stereo not given), the Potency entry in assay [1], in assay [2], in [3], in assay [4], in [5] and in [6] was “inactive” each time. Besides, the Potency entry in assay [7], in assay [8] and in [10] was “inactive” throughout. In assay [9], the compound was classed as inactive.

As for `CCCCCCCCCCCC(=O)N(C)CC(=O)O`, the Potency result in assay [1], in assay [2], in assay [3], in assay [4], in assay [5] and in [6] was “inactive” in each case. Moreover, the Potency result in [7] and in assay [8] was “inactive” each time. In addition, the activation in assay [9] was -13.8% [at 6.97 µM] (inactive); in [10], 1.89% [at 6.98 µM] (inactive).

On to `Cc1ccc(C(C)C)cc1`, for which the Potency result in [1], in assay [2], in [3], in [4], in assay [5] and in assay [6] was “inactive” each time. For the same compound, the Potency result in assay [7], in assay [8] and in [10] was “inactive” each time. The outcome in assay [9] was inactive.

On to `CCc1cccc(CC)c1N`, for which the Potency entry in assay [1], in assay [2], in assay [3], in [4], in assay [5] and in assay [6] was “inactive” in each case. The Potency entry in [7], in assay [8] and in assay [10] was “inactive” in each case. In [9], the outcome was inactive.

Turning to `CCCN(CCC)C(=O)SCC`, the Potency result in [1], in assay [2], in assay [3], in assay [4], in assay [5] and in assay [6] was “inactive” each time. For the same compound, the Potency result in assay [7] and in assay [8] was “inactive” in each case. Also, the compound was classed as inactive in assay [9]. In addition, the Potency in assay [10] is 12.3 µM (active).

In the case of `Cc1ccncc1`, the Potency result in [1], in assay [2], in assay [3], in assay [4], in assay [5] and in [6] was “inactive” in each case. Besides, the Potency entry in assay [7], in assay [8] and in [10] was “inactive” throughout. Further, in assay [9], the call was inactive.

`COc1cc(NC(=O)CC(C)=O)c(OC)cc1Cl`: the Potency result in assay [1], in assay [2], in assay [3], in assay [4], in assay [5] and in assay [6] was “inactive” each time. Moreover, the Potency entry in assay [7], in [8] and in [10] was “inactive” throughout. The compound was classed as inactive in [9].

Consider `CCCCC(CC)COC(=O)c1ccc(C(=O)OCC(CC)CCCC)cc1` (stereo not given), for which the Potency result in assay [1], in [2], in assay [3], in [4], in assay [5] and in [6] was “inactive” each time. For the same compound, the Potency entry in assay [7], in assay [8] and in assay [10] was “inactive” each time. Moreover, in assay [9], the result was inactive.
